# Results from PubChem BioAssay (NCI).
# Compounds without any hit were thinned out: in the full panel of roughly 83,000, 20% have a hit.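 The test compound was applied at a single concentration to cells in 96-well plates for 48 hours, and percent growth was recorded.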 Values without a mark were called inactive. Activity calls are given as the source filed them. The calls were made as follows: active = growth percent below 10; inactive = the rest.
# Legend:
# Assay in all cases: NCI-60 one-dose screen, 48 h (100 = growth as untreated, 0 = no growth, -100 = all killed)
# [1] = test system: SR leukemia; conditions: 10 µM unless noted
# [2] = test system: RPMI-8226 leukemia; conditions: 10 µM unless noted
# [3] = test system: OVCAR-8 ovarian; conditions: 10 µM unless noted
# [4] = test system: OVCAR-5 ovarian; conditions: 10 µM unless noted
# [5] = test system: OVCAR-4 ovarian; conditions: 10 µM unless noted
# [6] = test system: SK-OV-3 ovarian; conditions: 10 µM unless noted
# [7] = test system: IGROV1 ovarian; conditions: 10 µM unless noted
# [8] = test system: OVCAR-3 ovarian; conditions: 10 µM unless noted
# [9] = test system: HS 578T breast; conditions: 10 µM
# [10] = test system: NCI/ADR-RES ovarian; conditions: 10 µM unless noted
# [11] = test system: T-47D breast; conditions: 10 µM unless noted
# [12] = test system: BT-549 breast; conditions: 10 µM unless noted
# [13] = test system: MDA-MB-435 melanoma; conditions: 10 µM unless noted
# [14] = test system: SW-620 colon; conditions: 10 µM unless noted
# [15] = test system: MCF7 breast; conditions: 10 µM unless noted
# [16] = test system: HCT-116 colon; conditions: 10 µM unless noted
# [17] = test system: HCC-2998 colon; conditions: 10 µM
# [18] = test system: KM12 colon; conditions: 10 µM unless noted
SMILES,growth [1],growth [2],growth [3],growth [4],growth [5],growth [6],growth [7],growth [8],growth [9],growth [10],growth [11],growth [12],growth [13],growth [14],growth [15],growth [16],growth [17],growth [18]
Cc1ccc(NC(=O)NC(=O)CSc2nc3ccccc3nc2C)cc1,45.8%,57.1%,72.4%,100%,23.3%,56.2%,72.2%,97.4%,97.6%,40.6%,40.9%,59.9%,74.1%,78.3%,52.4%,17.1%,72.1%,76.5%
CC(C)(C)c1ccc(Cn2cc(CSc3nc4ccccc4s3)nn2)cc1,98.7%,97.2%,92%,94.4%,97.5%,96.6%,90.7%,107%,93.7%,92.8%,73.4%,87.7%,106%,97.3%,91.4%,121%,104%,101%
CC(=O)Oc1ccccc1C(=O)N=C1[Se]CCN1C(=O)c1ccccc1OC(C)=O,24%,12.1%,-12.1% (active),-12.4% (active),-2.68% (active),-30.6% (active),-15.1% (active),-74.2% (active),-14.9% (active),-6.15% (active),-15.2% (active),-94.3% (active),-57.2% (active),-26.7% (active),5.48% (active),-44% (active),-4.02% (active),-12.6% (active)
O=C(CNc1nnc(-c2ccc(Cl)cc2)o1)Nc1ccc(-c2nc3ccccc3s2)cc1,71.8%,95.4%,103%,116%,103%,117%,94.1%,97.7%,96.9%,98.9%,79.9%,87%,97.1%,110%,34.5%,89.8%,93.5%,97%
CC[n+]1c(/C=C/C=C2\N(C)c3ccccc3C2(C)C)sc2ccccc21,-5.33% (active),-31% (active),12.8%,27.4%,19.9%,-12.3% (active),32%,8.88% (active),39.8%,30.4%,4.61% (active),-2.69% (active),4.07% (active),17%,-26.9% (active),7.25% (active),32.2%,3.17% (active)
CCCc1cc2cc(-n3nc(C)c4c3CC(C)(C)CC4=O)cc(NC3CCC(O)CC3)c2c(=O)[nH]1 (stereo unspecified),23.8%,15.2%,33%,50.5%,64.7%,6.8% (active),36.9%,23.2%,47.4%,45.5%,38.2%,29.2%,20.8%,24.9%,25.4%,11.3%,24.7%,4.71% (active)
CCN1/C(=C/C=C/c2n(-c3ccccc3)c3ccc(-c4nc5ccccc5s4)cc3[n+]2CC)N(c2ccccc2)c2ccc(-c3nc4ccccc4s3)cc21,15.5%,8.29% (active),10.6%,31.4%,24.7%,-4.86% (active),14%,-0.0306% (active),28.2%,52.3%,5.56% (active),-5.34% (active),-41.1% (active),16.7%,11.2%,10.8%,33.3%,10.6%
C=C1C(=O)O[C@H]2[C@H]1CC/C(CNC(=O)c1cc3cc(OC)ccc3[nH]1)=C\CC[C@@]1(C)O[C@@H]21,-0.374% (active),-38.4% (active),-16.4% (active),-20.4% (active),-3.23% (active),59.3%,-19.8% (active),-90.7% (active),-1.38% (active),54.3%,-46.3% (active),-68.1% (active),-48.1% (active),-72.3% (active),-29.6% (active),-81.3% (active),-90.3% (active),25.4%
O=C(NO)c1ccc(Cn2c(=O)n(-c3ccccc3F)c(=O)c3ccccc32)cc1,1.63% (active),13.3%,-39.3% (active),27.8%,18.2%,9.04% (active),-21.7% (active),-17.8% (active),46.6%,41.6%,8.62% (active),21.3%,-78.7% (active),0.226% (active),20.8%,-3.7% (active),-32.9% (active),-40.7% (active)
COC(=O)[C@@H](OC)[C@@H]1Cc2cc3cc(OC4CC(OC5CC(O)C(O)C(C)O5)C(O)C(C)O4)c(C)c(O)c3c(O)c2C(=O)[C@H]1OC1CC(OC2CC(OC3CC(C)(O)C(O)C(C)O3)C(O)C(C)O2)C(O)C(C)O1 (stereo partly specified),4.74% (active),-17.5% (active),10.2%,18.8%,3.96% (active),21%,28%,6.49% (active),-10.5% (active),42.7%,4% (active),-32.9% (active),-62.4% (active),8.04% (active),8.9% (active),3.51% (active),-32.9% (active),1.5% (active)
CC(C)n1c(NCCc2ccc(O)c(O)c2)nc2c1c(=O)n(C)c(=O)n2C,87.2%,77.4%,104%,79.2%,90.9%,108%,110%,102%,99.5%,93.1%,93.7%,84.5%,98.5%,102%,95.4%,97%,86.9%,91%
CCc1nc2cc(/C=C/C(=O)NO)ccc2c(=O)n1CCc1ccc(OC)cc1,14.3%,10.3%,15.3%,24.2%,39.1%,6.67% (active),40.9%,-1.22% (active),41.8%,9.39% (active),-2.1% (active),55.1%,7.73% (active),5.44% (active),10.5%,1.28% (active),48%,23.7%
COc1ccc(Cc2cc(-c3ccccc3C)n[nH]c2=O)cc1,103%,39.9%,99.9%,101%,92.5%,102%,53.7%,96.4%,90.9%,105%,94.4%,132%,117%,103%,95.4%,98%,110%,97.9%
O=C(Cn1cncn1)Nc1ccc(-c2nc3ccccc3s2)cc1,83.8%,83.3%,94.6%,115%,80.6%,99.9%,92.4%,91%,103%,102%,64.9%,91.5%,105%,106%,36.1%,95.4%,93.9%,98.2%
N#Cc1c(C(F)(F)F)cc(Nc2ccc3nc(NCCN4CCCC4)oc3c2)n2c1nc1ccccc12,0.701% (active),44.6%,65.7%,137%,64.2%,89.9%,79.6%,91.6%,100%,86.5%,66.9%,72.3%,90.8%,37.4%,38.9%,17.9%,68%,73.9%
COc1cc2c(cc1O)c(=O)n(CCN(C)C)c1c3cc4c(cc3ncc21)OCO4,4.06% (active),-30.3% (active),-9.58% (active),-1.62% (active),-1.86% (active),3.14% (active),0.0353% (active),-39.9% (active),11.4%,-12.6% (active),4.79% (active),-15.5% (active),-59.7% (active),1.96% (active),2.14% (active),2.63% (active),-38.6% (active),-11.6% (active)
Nc1c(C(=O)c2ccccc2)sc2nc(-c3cccs3)cc(-c3cccs3)c12,24.4%,57.7%,54.8%,84.5%,62.6%,46%,66.3%,11.9%,53.4%,24.4%,36%,50.9%,-14.4% (active),28.8%,45.9%,16.8%,72.1%,29.1%
